Test system: Vero E6 infected with SARS-CoV-2
Test: morphology score (similarity to uninfected cells); higher = more like uninfected cells
Conditions: 24 h

Compound | morphology score
O/N=C/c1cc[n+](COC[n+]2ccc(/C=N/O)cc2)cc1 [obidoxime] (10 µM) | -0.0437
Cc1ccc(-c2nc3ccc(C)cn3c2CC(=O)N(C)C)cc1 (10 µM) | 0.137
COc1cc2c(cc1OC)CN(CCc1ccc(NC(=O)c3cc(OC)c(OC)cc3NC(=O)c3cnc4ccccc4c3)cc1)CC2 [tariquidar] (10 µM) | -0.0369
CCCC(=O)Nc1cccc(NC(=O)c2ccccc2Br)c1 (10 µM) | -0.131
O=C(Nc1cnccc1Cl)N1CCN(Cc2ccc3c(c2)OC(F)(F)O3)CC1 (10 µM) | 0.0915
N[C@@H]1[C@H]2CN(c3nc4c(cc3F)c(=O)c(C(=O)O)cn4-c3ccc(F)cc3F)C[C@@H]12 [trovafloxacin] (10 µM) | 0.276
CN1C(=O)C(Cc2c[nH]c3ccccc23)NC1=S (stereo not drawn) [necrostatin-1] (10 µM) | 0.186
O=C(NC[C@H](O)CO)c1ccncc1Nc1ccc(I)cc1F (0.833333 µM) | -0.139
CC(C)=CCC[C@](C)(O)[C@@H]1CC=C(C)CC1 [levomenol] (10 µM) | -0.0548
CC(=O)[C@H]1CC[C@H]2[C@@H]3CCC4=CC(=O)CC[C@]4(C)[C@H]3CC[C@]12C [progesterone] (10 µM) | 0.206
CC(C)(C)C1CCc2c(sc(NC(=O)c3ccco3)c2C(=O)O)C1 (stereo not drawn) (0.833333 µM) | 0.0992
COc1cc2c(NC3CCN(C(C)C)CC3)nc(N3CCC(F)(F)CC3)nc2cc1OCCCN1CCCC1 (10 µM) | 0.243
C[C@H](N/C(=N/C#N)Nc1cccc2ncccc12)c1ccccc1 (10 µM) | 0.0952
